Test results: PubChem BioAssay AID1159580 (chemical genetic matrix, 2015)
Values joined by “and” are separate entries in the source; they are usually repeats but may differ in a detail not shown here. Identical values can stand only once. Screen size: about 5,500 compounds; about 2,000 (36%) were called active. Another 18% or so got no clear call; they are omitted. Rule as the data show it: active = normalized growth mostly below about 0.91 (no sharp cut-off); inconclusive = no clear call, values can overlap the other calls; inactive = mostly above about 0.92. This is one part of the list.

Assay: chemical genetic growth profiling, strain panel (AID 1159580);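 also: tested at 20 µM; growth read once vehicle control cultures reached saturation at 30 °C; 1 = growth at the plate median or of vehicle wells; lower values mean less growth of the strain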
Conditions: S. cerevisiae deletion strains, growth OD
[1] = locus YAL013W, strain DEP1, hits give low values
[2] = locus YBR229C, strain ROT2, hits give low values
[3] = locus YDL101C, strain DUN1, hits give low values
[4] = locus YDL134C, strain PPH21, hits give low values
[5] = locus YDR150W, strain NUM1, hits give low values
[6] = locus YEL061C, strain CIN8, hits give low values
[7] = locus YHR030C, strain SLT2, hits give low values
[8] = locus YJL187C, strain SWE1, hits give low values
[9] = locus YJR043C, strain POL32, hits give low values
[10] = locus YJR075W, strain HOC1, hits give low values
[11] = locus YLR039C, strain RIC1, hits give low values
[12] = locus YLR262C, strain YPT6, hits give low values
[13] = locus YMR263W, strain SAP30, hits give low values
[14] = locus YNL322C, strain KRE1, hits give low values
[15] = locus YPL055C, strain LGE1, hits give low values
[16] = locus YPL241C, strain CIN2, hits give low values

Measured: normalized growth

Cc1cc(O)cc(=O)o1
inactive: [1] 0.999 | locus YAL021C, strain ccr4, hits give low values 0.991 | locus YAL026C, strain drs2, hits give low values 0.998 | locus YAL030W, strain snc1, hits give low values 0.993 | locus YBL061C, strain skt5, hits give low values 1 | locus YBR009C, strain hhf1, hits give low values 0.997 | locus YBR021W, strain FUR4, hits give low values 0.985 | locus YBR023C, strain chs3, hits give low values 1.01 | locus YBR171W, strain sec66, hits give low values 0.988 | [2] 0.992 | locus YBR231C, strain swc5, hits give low values 1.02 | locus YBR279W, strain paf1, hits give low values 1 | locus YCL011C, strain gbp2, hits give low values 0.991 | locus YCL016C, strain dcc1, hits give low values 0.991 | locus YCL029C, strain bik1, hits give low values 0.974 | locus YCL069W, strain vba3, hits give low values 1.01 | locus YCR088W, strain abp1, hits give low values 0.991 | locus YDL005C, strain med2, hits give low values 1.01 | locus YDL035C, strain GPR1, hits give low values 1.02 | locus YDL040C, strain nat1, hits give low values 1 | locus YDL074C, strain BRE1, hits give low values 1.01 | [3] 0.988 | [4] 1.03 | locus YDL185W, strain tfp1, hits give low values 0.971 | locus YDL192W, strain arf1, hits give low values 0.994 | locus YDR001C, strain nth1, hits give low values 0.989 | locus YDR069C, strain doa4, hits give low values 1.03 | locus YDR101C, strain arx1, hits give low values 0.971 | locus YDR137W, strain rgp1, hits give low values 0.998 | [5] 1.01 | locus YDR159W, strain sac3, hits give low values 1.02 | locus YDR162C, strain NBP2, hits give low values 1.02 | locus YDR195W, strain ref2 0.979 | locus YDR297W, strain sur2, hits give low values 1.02 | locus YDR318W, strain mcm21, hits give low values 1.02 | locus YDR334W, strain swr1, hits give low values 0.989 | locus YDR335W, strain msn5, hits give low values 1 | locus YDR388W, hits give low values 0.992 | locus YDR392W, strain spt3, hits give low values 1.03 | locus YDR502C, strain sam2, hits give low values 1 | locus YEL003W, strain gim4, hits give low values 0.992 | locus YEL037C, strain rad23, hits give low values 0.994 | locus YEL061C, strain CIN8 (second series), hits give low values 0.992 | [6] 1 | locus YER015W, strain faa2, hits give low values 1.01 | locus YER016W, strain bim1, hits give low values 0.994 | locus YER110C, hits give low values 0.986 | locus YER111C, strain swi4, hits give low values 1.01 | locus YER155C, strain BEM2 (second series), hits give low values 1.04 | locus YER155C, strain BEM2, hits give low values 0.982 | locus YER167W, strain BCK2, hits give low values 0.99 | locus YFR010W, strain ubp6, hits give low values 0.982 | locus YGL078C, strain dbp3, hits give low values 0.981 | locus YGL086W, strain mad1, hits give low values 0.969 | locus YGL167C, strain pmr1, hits give low values 0.983 | locus YGL173C, strain kem1, hits give low values 1.02 | locus YGL227W, strain vid30, hits give low values 1.01 | locus YGL240W, strain doc1, hits give low values 1.03 | locus YGL248W, strain PDE1, hits give low values 0.997 | locus YGL253W, strain hxk2, hits give low values 0.997 | locus YGR135W, strain pre9, hits give low values 1.03 | locus YGR252W, strain gcn5, hits give low values 1.09 | locus YHR013C, strain ard1, hits give low values 0.998 | locus YHR027C, strain rpn1, hits give low values 0.989 | [7] 0.992 and 0.959 | locus YHR079C, strain IRE1 (second series), hits give low values 0.992 | locus YHR079C, strain IRE1, hits give low values 0.969 | locus YHR094C, strain hxt1, hits give low values 0.986 | locus YHR129C, strain ARP1, hits give low values 1 | locus YHR142W, strain chs7, hits give low values 0.987 | locus YHR200W, strain rpn10, hits give low values 0.993 | locus YIL066C, strain RNR3, hits give low values 0.988 | locus YIL073C, strain SPO22, hits give low values 0.993 | locus YIL125W, strain kgd1, hits give low values 0.984 | locus YIR030C, strain dcg1, hits give low values 0.99 | locus YJL092W, strain hpr5, hits give low values 0.987 | locus YJL095W, strain BCK1 (second series), hits give low values 1 | locus YJL095W, strain BCK1, hits give low values 1.01 and 0.959 | locus YJL115W, strain asf1, hits give low values 0.969 | locus YJL129C, strain trk1, hits give low values 1 | locus YJL134W, strain LCB3, hits give low values 0.994 | locus YJL154C, strain vps35, hits give low values 0.989 | locus YJL164C, strain tpk1, hits give low values 0.996 | locus YJL166W, strain qcr8, hits give low values 1.03 | locus YJL168C, strain set2, hits give low values 0.992 | locus YJL187C, strain SWE1 (second series), hits give low values 0.992 | [8] 1.01 | [9] 1.01 | locus YJR066W, strain TOR1, hits give low values 0.921 | [10] 0.998 | locus YKL009W, strain mrt4, hits give low values 0.961 | locus YKL068W, hits give low values 0.989 | locus YKL085W, strain MDH1 (second series), hits give low values 0.984 | locus YKL085W, strain MDH1, hits give low values 0.984 | locus YKL160W, strain elf1, hits give low values 0.994 | locus YKL190W, strain CNB1, hits give low values 1.01 | locus YKR001C, strain vps1, hits give low values 0.983 | locus YKR026C, strain gcn3, hits give low values 0.993 | locus YKR091W, strain srl3, hits give low values 0.983 | locus YLL001W, strain dnm1, hits give low values 0.995 | locus YLL026W, hits give low values 1.01 | locus YLL041C, strain sdh2, hits give low values 0.985 | locus YLR027C, strain aat2, hits give low values 1.01 | [11] 1.02 | locus YLR058C, strain SHM2, hits give low values 1 | locus YLR102C, strain apc9, hits give low values 0.991 | locus YLR113W, strain HOG1, hits give low values 0.951 | locus YLR221C, strain rsa3, hits give low values 1.03 | locus YLR258W, strain gsy2, hits give low values 1.02 | locus YLR262C, strain YPT6 (second series), hits give low values 0.995 | [12] 1.04 | locus YLR268W, strain sec22, hits give low values 0.965 | locus YLR320W, strain mms22, hits give low values 1.05 | locus YLR330W, strain CHS5, hits give low values 0.99 | locus YLR342W, strain FKS1 (second series), hits give low values 1 | locus YLR342W, strain FKS1, hits give low values 1.01 | locus YLR357W, strain rsc2, hits give low values 0.973 | locus YLR370C, strain arc18, hits give low values 1.01 | locus YLR371W, strain rom2, hits give low values 0.974 | locus YLR384C, strain iki3, hits give low values 1 | locus YLR418C, strain cdc73, hits give low values 1.01 | locus YML016C, strain PPZ1, hits give low values 0.985 | locus YML032C, strain rad52, hits give low values 1.02 | locus YML120C, strain ndi1, hits give low values 0.994 | locus YML124C, strain tub3, hits give low values 0.994 | locus YMR058W, strain fet3, hits give low values 0.987 | locus YMR078C, strain ctf18, hits give low values 0.991 | locus YMR125W, strain sto1, hits give low values 0.955 | locus YMR129W, hits give low values 0.996 | locus YMR205C, strain PFK2, hits give low values 1.01 | locus YMR223W, strain ubp8, hits give low values 0.999 | locus YMR231W, strain pep5, hits give low values 1.01 | [13] 1.01 | locus YMR307W, strain GAS1, hits give low values 1.01 | locus YNL067W, strain RPL9B, hits give low values 1.01 | locus YNL071W, strain lat1, hits give low values 1 | locus YNL183C, strain NPR1, hits give low values 0.898 | locus YNL209W, strain ssb2, hits give low values 0.995 | locus YNL233W, strain BNI4, hits give low values 0.997 | locus YNL248C, strain rpa49, hits give low values 0.99 | locus YNL250W, strain rad50, hits give low values 0.991 | locus YNL271C, strain bni1, hits give low values 0.976 | locus YNL298W, strain CLA4, hits give low values 0.988 | locus YNL307C, strain MCK1, hits give low values 0.977 | locus YNL322C, strain KRE1 (second series), hits give low values 0.99 | [14] 0.997 | locus YNR049C, strain mso1, hits give low values 0.984 | locus YNR052C, strain pop2, hits give low values 0.988 | locus YOL012C, strain htz1 0.84 | locus YOL147C, strain pex11, hits give low values 0.993 | locus YOR001W, strain rrp6, hits give low values 1.01 | locus YOR061W, strain CKA2, hits give low values 0.991 | locus YOR069W, strain VPS5, hits give low values 0.992 | locus YOR070C, strain gyp1, hits give low values 1.01 | locus YOR080W, strain dia2, hits give low values 0.997 | locus YOR083W, strain WHI5, hits give low values 0.999 | locus YOR106W, strain vam3, hits give low values 0.999 | locus YOR136W, strain idh2, hits give low values 0.971 | locus YOR144C, strain elg1, hits give low values 0.989 | locus YOR184W, strain ser1, hits give low values 0.992 | locus YOR231W, strain MKK1, hits give low values 0.965 | locus YOR265W, strain rbl2, hits give low values 1.01 | locus YOR270C, strain vph1, hits give low values 1.02 | locus YOR290C, strain snf2, hits give low values 0.974 | locus YOR316C, strain cot1, hits give low values 0.986 | locus YPL051W, strain arl3, hits give low values 0.999 | [15] 1.01 | locus YPL078C, strain atp4, hits give low values 0.994 | locus YPL106C, strain sse1, hits give low values 1.01 | locus YPL240C, strain hsp82, hits give low values 0.99 | [16] 1.01 | locus YPL256C, strain CLN2, hits give low values 0.948 | locus YPR119W, strain clb2, hits give low values 0.99 | locus YPR141C, strain kar3, hits give low values 0.984 | locus YPR163C, strain tif3, hits give low values 0.992 | locus YPR167C, strain met16, hits give low values 0.996 | strain wtn01, hits give low values 0.93

Cc1cc(C2=CSC3=NCCN23)ccc1Cl
inactive: [1] 0.99 | [2] 1.01 | [3] 0.974 | [4] 0.989 | [5] 0.974 | [6] 1 | locus YGR078C, strain PAC10, hits give low values 0.989 | [7] 0.872 | locus YHR087W, strain rtc3, hits give low values 1.01 | [8] 1 | [9] 0.999 | [10] 0.982 | [11] 1.02 | locus YLR058C, strain SHM2 (second series), hits give low values 0.996 | locus YLR085C, strain ARP6, hits give low values 0.933 | [12] 1.03 | locus YML094W, strain GIM5, hits give low values 0.99 | locus YMR219W, strain ESC1, hits give low values 0.987 | [13] 0.998 | locus YNL153C, strain GIM3, hits give low values 0.992 | locus YNL298W, strain CLA4 (second series), hits give low values 0.946 | [14] 0.989 | locus YNR030W, strain Alg12, hits give low values 0.994 | locus YOL006C, strain TOP1, hits give low values 0.752 | [15] 1.02 | [16] 0.975 | locus YPR135W, strain CTF4, hits give low values 0.709
